Experimental data: the supplement of paper PMC6555819

Key:
Assay in all cases: PBM binding z-score (relative to random genomic background probes); higher = stronger binding; sequences stand for … in GC…GCGATTGACAGCGTAGAATGAAGG
[1] = test system: PPARg:RXRa DBDmut IVT, anti-RXR (DBD mutation: RXRa K156A/R161A, NR concentration 270 nM, RXRa partner concentration 90 nM)
Procedure, shortened: (§1)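 Ligand-free nuclear receptor dimers were bound for 1 h to custom Agilent 4×180K protein-binding microarrays. Detection used antibodies against each partner (one per run). Binding z-scores rest on regression-normalized fluorescence, with random background probes as the reference.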

[2] = test system: PPARg:RXRa IVT, anti-PPARg (NR concentration 270 nM, RXRa partner concentration 90 nM)
Procedure, shortened: as §1

[3] = test system: PPARg DBDmut:RXRa IVT, anti-PPARg (DBD mutation: PPARg1 K132A/R137A, NR concentration 270 nM, RXRa partner concentration 90 nM)
Procedure, shortened: as §1

[4] = test system: PPARg DBDmut IVT, anti-PPARg (DBD mutation: PPARg1 K132A/R137A, NR concentration 270 nM)
Procedure, shortened: as §1

[5] = test system: PPARg homodimer (NR concentration 180 nM)
Procedure, shortened: as §1

[6] = test system: PXR:RXRa (NR concentration 270 nM, RXRa partner concentration 90 nM)
Procedure, shortened: as §1

[7] = test system: PXR homodimer (NR concentration 270 nM)
Procedure, shortened: as §1

[8] = test system: RARa:RXR (NR concentration 270 nM, RXRa partner concentration 90 nM)
Procedure, shortened: as §1

[9] = test system: RARa homodimer (NR concentration 270 nM)
Procedure, shortened: as §1

[10] = test system: RARb:RXRa (NR concentration 270 nM, RXRa partner concentration 90 nM)
Procedure, shortened: as §1

[11] = test system: RARb homodimer (NR concentration 270 nM)
Procedure, shortened: as §1

[12] = test system: RARg:RXRa (NR concentration 270 nM, RXRa partner concentration 90 nM)
Procedure, shortened: as §1

[13] = test system: RARg homodimer (NR concentration 270 nM)
Procedure, shortened: as §1

[14] = test system: RXRa DBDmut IVT, anti-RXR (DBD mutation: RXRa K156A/R161A, NR concentration 90 nM)
Procedure, shortened: as §1

[15] = test system: RXRa homodimer (NR concentration 180 nM)
Procedure, shortened: as §1

[16] = test system: THRa:RXRa (NR concentration 90 nM, RXRa partner concentration 90 nM)
Procedure, shortened: as §1

[17] = test system: THRa homodimer (NR concentration 90 nM)
Procedure, shortened: as §1

[18] = test system: VDR homodimer (NR concentration 270 nM)
Procedure, shortened: as §1

ACTATTAGTTGCCTTAGGGCAACCGATACGACGC
PBM binding z-score [1]: -0.0728 | PBM binding z-score [2]: 0.674 | PBM binding z-score [3]: 0.726 | PBM binding z-score [4]: 0.896 | PBM binding z-score [5]: 0.221 | PBM binding z-score [6]: 0.335 | PBM binding z-score [7]: -0.148 | PBM binding z-score [8]: 0.576 | PBM binding z-score [9]: 0.282 | PBM binding z-score [10]: 0.771 | PBM binding z-score [11]: 0.893 | PBM binding z-score [12]: 0.429 | PBM binding z-score [13]: 0.732 | PBM binding z-score [14]: 0.351 | PBM binding z-score [15]: 0.447 | PBM binding z-score [16]: 1.46 | PBM binding z-score [17]: 0.815 | PBM binding z-score [18]: 0.176

GATACAGGGTCAGATAGAGGCCAGAGTATGGAAA
PBM binding z-score [1]: 1 | PBM binding z-score [2]: 2.53 | PBM binding z-score [3]: 1.35 | PBM binding z-score [4]: 0.368 | PBM binding z-score [5]: 2.7 | PBM binding z-score [6]: 3.26 | PBM binding z-score [7]: 0.844 | PBM binding z-score [8]: 4.13 | PBM binding z-score [9]: 0.243 | PBM binding z-score [10]: 3.97 | PBM binding z-score [11]: 3.28 | PBM binding z-score [12]: 6.34 | PBM binding z-score [13]: 4.42 | PBM binding z-score [14]: 1.75 | PBM binding z-score [15]: 4.42 | PBM binding z-score [16]: 3.16 | PBM binding z-score [17]: 0.893 | PBM binding z-score [18]: 1.42

TTACCAAGCTGAAGGTCGTTGATCCCTCTGTAGA
PBM binding z-score [1]: -0.256 | PBM binding z-score [2]: -0.224 | PBM binding z-score [3]: -1.71 | PBM binding z-score [4]: -1.67 | PBM binding z-score [5]: -0.217 | PBM binding z-score [6]: 1 | PBM binding z-score [7]: -0.159 | PBM binding z-score [8]: 0.87 | PBM binding z-score [9]: -1.08 | PBM binding z-score [10]: 0.656 | PBM binding z-score [11]: 0.756 | PBM binding z-score [12]: 0.152 | PBM binding z-score [13]: -0.231 | PBM binding z-score [14]: -0.269 | PBM binding z-score [15]: 1.13 | PBM binding z-score [16]: 0.571 | PBM binding z-score [17]: -0.583 | PBM binding z-score [18]: 0.305

CCTAGCAGGCAAATCTGGGTCACTCAAGGCTTGA
PBM binding z-score [1]: 4.27 | PBM binding z-score [2]: 5.25 | PBM binding z-score [3]: -0.619 | PBM binding z-score [4]: -1.06 | PBM binding z-score [5]: 0.358 | PBM binding z-score [6]: 0.746 | PBM binding z-score [7]: -0.354 | PBM binding z-score [8]: 0.989 | PBM binding z-score [9]: -0.416 | PBM binding z-score [10]: 1.16 | PBM binding z-score [11]: 1.85 | PBM binding z-score [12]: 1 | PBM binding z-score [13]: 0.802 | PBM binding z-score [14]: 0.0934 | PBM binding z-score [15]: 0.625 | PBM binding z-score [16]: 2.89 | PBM binding z-score [17]: 0.513 | PBM binding z-score [18]: -0.357

ATCTCTAGGTATAGTTCAGTGAAAGATCGATAGA
PBM binding z-score [1]: 0.435 | PBM binding z-score [2]: 0.496 | PBM binding z-score [3]: 1.64 | PBM binding z-score [4]: 2.13 | PBM binding z-score [5]: 1.8 | PBM binding z-score [6]: 0.83 | PBM binding z-score [7]: 1.11 | PBM binding z-score [8]: 1.08 | PBM binding z-score [9]: 1.34 | PBM binding z-score [10]: 1.15 | PBM binding z-score [11]: 1.4 | PBM binding z-score [12]: 0.857 | PBM binding z-score [13]: 1 | PBM binding z-score [14]: 0.996 | PBM binding z-score [15]: 0.686 | PBM binding z-score [16]: 0.473 | PBM binding z-score [17]: 0.453 | PBM binding z-score [18]: 1.12

TCTGCTAGGTCAATTGGTCAGCTAACGAGCTGCC
PBM binding z-score [1]: 3.71 | PBM binding z-score [2]: 3.87 | PBM binding z-score [3]: 1.29 | PBM binding z-score [4]: 0.854 | PBM binding z-score [5]: 2.37 | PBM binding z-score [6]: 0.895 | PBM binding z-score [7]: -0.774 | PBM binding z-score [8]: 1.87 | PBM binding z-score [9]: -0.436 | PBM binding z-score [10]: 3.79 | PBM binding z-score [11]: 2.93 | PBM binding z-score [12]: 3.91 | PBM binding z-score [13]: 4.34 | PBM binding z-score [14]: 1.21 | PBM binding z-score [15]: 2.09 | PBM binding z-score [16]: 2.3 | PBM binding z-score [17]: -0.00918 | PBM binding z-score [18]: -0.473

CACACTAGGTCAAGGTCAAAGTCGGTTTGTGCCA
PBM binding z-score [1]: 7.8 | PBM binding z-score [2]: 8.02 | PBM binding z-score [3]: 6.91 | PBM binding z-score [4]: 5.72 | PBM binding z-score [5]: 7.79 | PBM binding z-score [6]: 5.54 | PBM binding z-score [7]: 4.08 | PBM binding z-score [8]: 5.87 | PBM binding z-score [9]: 3.51 | PBM binding z-score [10]: 5.03 | PBM binding z-score [11]: 4.95 | PBM binding z-score [12]: 6.21 | PBM binding z-score [13]: 6.6 | PBM binding z-score [14]: 3.28 | PBM binding z-score [15]: 5.76 | PBM binding z-score [16]: 4.44 | PBM binding z-score [17]: 4.03 | PBM binding z-score [18]: 4.95

ATCGAAAGGTCGAGGTGAGTAAAGAGAAAGGGAA
PBM binding z-score [1]: 0.198 | PBM binding z-score [2]: 1.99 | PBM binding z-score [3]: 1.11 | PBM binding z-score [4]: 0.693 | PBM binding z-score [5]: 1.75 | PBM binding z-score [6]: 2 | PBM binding z-score [7]: 0.184 | PBM binding z-score [8]: 2.88 | PBM binding z-score [9]: 0.627 | PBM binding z-score [10]: 3.95 | PBM binding z-score [11]: 2.34 | PBM binding z-score [12]: 4.22 | PBM binding z-score [13]: 4.38 | PBM binding z-score [14]: 0.813 | PBM binding z-score [15]: 4.08 | PBM binding z-score [16]: 2.63 | PBM binding z-score [17]: 0.539 | PBM binding z-score [18]: 0.357
